Test [1] in a line: optical density shifts of acrAB sulA E. coli – strain DRC41, OD650, 48 h, E. coli filamentation inducer project, primary screen (AID 1152).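 Further: E. coli MC1000 strain DRC41 lacking acrAB efflux pump and sulA.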 The note with it: higher = more signal, called active from +8 up or from −8 down.
A short description of test [2]: probe aLefty1 binding on compound microarray – biochemical, small-molecule microarray, 635/667 nm fluorescence, primary screen (AID 1153).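 Further: score merges spot fluorescence with signal-to-noise ratio from the scanned slide images.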 Particulars: higher = more signal.
The nature of test [3]: plasmodial surface anion channel blockers, osmotic lysis – cell-based, P. falciparum Indochina, OD700, 1 h, primary screen (AID 1154). Particulars: P. falciparum Indochina infected RBC osmotic lysis, higher = more signal, called active from +8 up or from −8 down.
Test [4] is described as follows: plasmodial surface anion channel blockers, osmotic lysis – cell-based, P. falciparum Indochina, OD700, 2 h, primary screen (AID 1155).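 Further: lysis reports solute entry through the parasite surface anion channel PSAC.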 Particulars: P. falciparum Indochina infected erythrocytes, higher = more signal, called active from +8 up or from −8 down.
The nature of test [5]: changes in parasitized red cell lysis, either direction – P. falciparum Indochina, OD700, 3 h, PSAC antagonist project, primary screen (AID 1156). The note with it: P. falciparum-infected erythrocytes, osmotic lysis, higher = more signal, called active from +8 up or from −8 down.
A short description of test [6]: plasmodial surface anion channel blockers, osmotic lysis – cell-based, P. falciparum Indochina, OD700, 18 h, primary screen (AID 1157). The note with it: P. falciparum Indochina infected erythrocytes, osmotic lysis OD700, 18 h; higher = more signal, called active from +8 up or from −8 down.
Test [7] is described as follows: S6 kinase pathway phospho-S6 level changes – cell-based, A549, cytoblot, luminescence, serum-stimulated, primary screen (AID 1158).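 Further: serum-stimulated A549 lung adenocarcinoma cells; signal is phosphorylated S6 detected by cytoblot immunostaining with HRP secondary.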 Particulars: 5 h, higher = more signal.
Test [8] has as its target NADPH oxidase 2 (Homo sapiens) (UniProt P04839). Put plainly: compounds shifting NOX2 Amplex Red fluorescence – cell-based, HEK293-NOX2, PMA-stimulated, NOX inhibitor project, primary screen (AID 1159). Further: test concentration not given here. The note with it: 45 min, higher = more signal, called active from +8 up or from −8 down.
Test [9] addresses NADPH oxidase 4 (Homo sapiens) (UniProt Q9NPH5). Briefly: compounds shifting NOX4 Amplex Red fluorescence – cell-based, HEK293-NOX4, tetracycline-induced, NOX inhibitor project, primary screen (AID 1160). The note with it: HEK293-NOX4, Amplex Red H2O2 fluorescence, 45 min; higher = more signal, called active from +8 up or from −8 down.
Test [10] addresses NADPH oxidase 5 (Homo sapiens) (UniProt Q96PH1). Put plainly: compounds shifting NOX5 Amplex Red fluorescence – cell-based, HEK293-NOX5, NOX inhibitor project, primary screen (AID 1161). The note with it: HEK293-NOX5, ionomycin, 45 min, higher = more signal.
The nature of test [11]: compound effects on lung adenocarcinoma cell viability – A549, calcein-AM fluorescence, 48 h, basal, profiling panel (AID 1162). Further: test concentration not given here. The note with it: higher = more signal.
A short description of test [12]: compound effects on differentiated 3T3-L1 adipocyte viability – cell-based, 3T3-L1 adipocytes, calcein-AM fluorescence, 48 h, basal, profiling panel (AID 1163). Further: test concentration not given here. The note with it: 3T3-L1 adipocytes viability, higher = more signal.
A short description of test [13]: compound effects on hepatocellular carcinoma cell viability – HepG2, calcein-AM fluorescence, 48 h, basal, profiling panel (AID 1164). Further: test concentration not given here. The note with it: higher = more signal.
Test [14] can be described thus: compound effects on multiple myeloma cell viability – MM1S, calcein-AM fluorescence, 48 h, basal, profiling panel (AID 1165).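 Further: viability of MM1S multiple myeloma cells under basal unstimulated conditions; test concentration not given here.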 Particulars: higher = more signal.
Test [15] in a line: calcein-AM signal in unstimulated myeloma cells – cell-based, calcein-AM fluorescence, 48 h, PK04 Diversity Set, profiling panel (AID 1166).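 Further: cells grown under basal conditions without added stimulus; test concentration not given here.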 Particulars: RPMI8226 myeloma viability, higher = more signal.
Test [16] in a line: JC-1 mitochondrial signal, unstimulated HepG2 cells – cell-based, JC-1 fluorescence, 24 h, 100 nL compound, profiling panel (AID 1167). Further: test concentration not given here. The note with it: HepG2 mitochondrial potential, higher = more signal.
Test [17] in a line: JC-1 mitochondrial signal, unstimulated adipocytes – cell-based, JC-1 fluorescence, 3T3-L1 adipocytes, 24 h, 100 nL compound, profiling panel (AID 1168). Further: test concentration not given here. Particulars: JC-1 mitochondrial fluorescence, higher = more signal, called active from +8 up or from −8 down.
Test [18] is described as follows: JC-1 mitochondrial signal, unstimulated myeloma cells – cell-based, JC-1 fluorescence, RPMI8226, 24 h, 100 nL compound, profiling panel (AID 1169). Further: test concentration not given here. Particulars: JC-1 mitochondrial potential fluorescence, higher = more signal.
A short description of test [19]: JC-1 mitochondrial signal, unstimulated MM1S myeloma – cell-based, JC-1 fluorescence, 24 h, 100 nL compound, profiling panel (AID 1170). Further: test concentration not given here. The note with it: MM1S mitochondrial potential, higher = more signal.
Test [20] in a line: resazurin metabolic signal in A549 cells – cell-based, resazurin fluorescence, 24 h, PK04 Diversity Set, profiling panel (AID 1171). Further: test concentration not given here. Particulars: A549 viability, higher = more signal, called active from +8 up or from −8 down.

Active and inactive are the calls of the source.

NADPH oxidase 2 (Homo sapiens), sequence (P04839 whole entry, looked up): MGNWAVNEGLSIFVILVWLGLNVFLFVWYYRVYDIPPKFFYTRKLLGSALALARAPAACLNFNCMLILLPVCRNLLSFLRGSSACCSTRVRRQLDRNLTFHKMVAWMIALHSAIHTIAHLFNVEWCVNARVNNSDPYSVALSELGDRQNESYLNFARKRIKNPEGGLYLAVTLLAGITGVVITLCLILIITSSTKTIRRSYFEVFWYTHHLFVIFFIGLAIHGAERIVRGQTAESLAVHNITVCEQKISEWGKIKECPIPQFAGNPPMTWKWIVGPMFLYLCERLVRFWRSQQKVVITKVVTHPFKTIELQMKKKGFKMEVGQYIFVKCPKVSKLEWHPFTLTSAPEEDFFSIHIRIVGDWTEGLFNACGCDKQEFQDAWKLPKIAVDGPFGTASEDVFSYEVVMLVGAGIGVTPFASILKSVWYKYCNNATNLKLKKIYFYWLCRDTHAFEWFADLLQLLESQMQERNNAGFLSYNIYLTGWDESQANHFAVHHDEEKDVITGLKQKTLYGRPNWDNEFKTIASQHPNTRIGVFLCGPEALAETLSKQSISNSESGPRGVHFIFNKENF
NADPH oxidase 4 (Homo sapiens), sequence (Q9NPH5 whole entry, looked up): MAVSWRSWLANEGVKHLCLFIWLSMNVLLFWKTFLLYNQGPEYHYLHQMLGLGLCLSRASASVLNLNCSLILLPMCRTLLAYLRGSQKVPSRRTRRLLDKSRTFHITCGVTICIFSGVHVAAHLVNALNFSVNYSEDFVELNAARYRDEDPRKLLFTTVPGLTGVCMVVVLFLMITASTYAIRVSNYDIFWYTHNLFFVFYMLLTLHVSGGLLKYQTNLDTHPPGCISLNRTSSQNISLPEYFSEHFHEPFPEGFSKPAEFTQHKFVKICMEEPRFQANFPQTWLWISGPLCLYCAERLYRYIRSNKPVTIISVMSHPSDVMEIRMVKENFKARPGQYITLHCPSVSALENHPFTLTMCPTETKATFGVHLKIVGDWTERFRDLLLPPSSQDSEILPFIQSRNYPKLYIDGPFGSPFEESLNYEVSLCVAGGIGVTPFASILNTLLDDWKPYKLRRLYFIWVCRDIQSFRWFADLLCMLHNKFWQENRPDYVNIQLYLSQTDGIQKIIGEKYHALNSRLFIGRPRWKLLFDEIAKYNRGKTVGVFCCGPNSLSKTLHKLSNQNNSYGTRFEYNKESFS
NADPH oxidase 5 (Homo sapiens), sequence (Q96PH1 whole entry, looked up): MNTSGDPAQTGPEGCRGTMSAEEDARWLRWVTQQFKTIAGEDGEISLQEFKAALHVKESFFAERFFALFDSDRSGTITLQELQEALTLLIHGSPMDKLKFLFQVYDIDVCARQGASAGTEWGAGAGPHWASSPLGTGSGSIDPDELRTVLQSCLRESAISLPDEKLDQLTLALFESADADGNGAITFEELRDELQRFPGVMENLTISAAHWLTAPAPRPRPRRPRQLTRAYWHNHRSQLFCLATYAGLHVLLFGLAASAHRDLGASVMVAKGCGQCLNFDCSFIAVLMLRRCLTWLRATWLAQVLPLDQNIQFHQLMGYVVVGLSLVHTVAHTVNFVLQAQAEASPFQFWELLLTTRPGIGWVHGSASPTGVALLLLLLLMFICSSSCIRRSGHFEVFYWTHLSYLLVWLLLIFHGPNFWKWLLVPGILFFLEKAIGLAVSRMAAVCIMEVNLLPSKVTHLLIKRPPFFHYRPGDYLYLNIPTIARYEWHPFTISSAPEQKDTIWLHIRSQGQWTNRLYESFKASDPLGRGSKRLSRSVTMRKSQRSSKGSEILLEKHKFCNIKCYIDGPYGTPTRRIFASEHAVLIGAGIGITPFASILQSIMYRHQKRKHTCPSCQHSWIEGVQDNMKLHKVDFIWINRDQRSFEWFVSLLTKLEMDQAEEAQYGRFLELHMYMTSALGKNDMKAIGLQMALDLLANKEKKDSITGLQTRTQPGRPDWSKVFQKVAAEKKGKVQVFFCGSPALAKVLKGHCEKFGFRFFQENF

As for `O=C1C[C@@H](O)[C@@H](O)[C@@H]2[C@@H]3C(=O)N(c4ccc(F)cc4F)C(=O)[C@@H]3CC[C@@H]12`, the z-score is -0.349 (inactive) in test [1]; -0.571 (inactive) in [3]; -0.0709 (inactive) in test [4]; -0.659 (inactive) in test [5]; -0.408 (inactive) in test [6]; -0.0159 in [7]. The z-score in test [8] is -2.64 (inactive); in [9] it was 0.473 (inactive); in test [10] it was -0.457; in [11] it was -0.294; in test [12] it was -0.0367; in test [13] it was 0.644. The z-score in [14] is -0.701; in test [15] it was -0.709; in test [16] it was -0.56; in test [17], -0.597 (inactive); in [18], -0.28; in [19] it was 0.959. In addition, the z-score in test [20] was 0.824 (inactive). Besides, the composite z-score in [2] is -0.101.

As to `CC(CCN1CCCCc2nc(C)c(C)cc21)=NOC(C)CN1CCCCc2nc(C)c(C)cc21` (stereo not given), the z-score in test [1] is -2.08 (inactive); in test [3] it was 1.38 (inactive); in [4], 0.329 (inactive); in [5], 0.964 (inactive); in test [6], 0.587 (inactive); in test [7] it was -0.839. The z-score in test [8] was -1.47 (inactive); in test [9] it was -3.07 (inactive); in test [10] it was -1.31; in [11], -0.282; in test [12] it was -0.0335; in test [13], -1.12. The z-score in test [14] was -2.33; in test [15], -0.696; in test [16], 3.61; in [17] it was -1.2 (inactive); in test [18], 0.308; in test [19], -0.16. For the same molecule, in [20], the z-score is 0.661 (inactive). The composite z-score in test [2] amounted to 0.235.

Turning to `N#Cc1ccc(NN2C(C(O)c3cc(C(F)(F)F)cc(C(F)(F)F)c3)C=CC3C(=O)N(c4ccccc4)C(=O)C32)cc1` (stereo not given), the z-score in [1] was -1.54 (inactive); in [3], 4.78 (inactive); in test [4] it was 2.32 (inactive); in test [5] it was -3.13 (inactive); in [6] it was 1.54 (inactive); in [7], -1.07. In addition, the z-score in [8] is -1.19 (inactive); in test [9] it was -3.23 (inactive); in test [10], -1.4; in test [11], -0.676; in test [12] it was -0.461; in test [13] it was -1.22. The z-score in test [14] is -1.45; in test [15], -3.8; in test [16] it was -2.78; in test [17], -0.189 (inactive); in test [18], -0.754; in test [19], 0.0337. Moreover, the z-score in test [20] is -0.557 (inactive). Besides, the composite z-score in test [2] was found to be 0.0971.

In the case of `CC(C)C[C@@H]1NC(=O)[C@H]2C[C@@H](C(=O)NCCCCCCN(C)C)[C@@H](c3cccc(OCCO)c3)N2C1=O`, the z-score in test [1] is -0.054 (inactive); in test [3] it was 4.3 (inactive); in [4], 0.594 (inactive); in [5], 1.04 (inactive); in test [6], 0.154 (inactive); in test [7], 0.0695. Further, the z-score in [8] is 1.77 (inactive); in test [9] it was 1.07 (inactive); in test [10], 1.84; in [11], -1.26; in [12], 0.88; in [13], -0.278. The z-score in test [14] was 0.303; in test [15], 0.651; in [16] it was -1.09; in [17], -0.481 (inactive); in test [18] it was -0.0673; in [19] it was -0.0169. Further, the z-score in test [20] is -0.21 (inactive). Also, in [2], the composite z-score was determined as 0.0816.

For the molecule `O=C1[C@H]2[C@H]3[C@H](O)[C@H](O)CC(=NOCc4ccccc4)[C@@H]3CC[C@H]2C(=O)N1Cc1ccccc1`, the z-score was 0.569 (inactive) in test [1]; 0.124 (inactive) in test [3]; 0.321 (inactive) in test [4]; 0.0319 (inactive) in test [5]; 0.627 (inactive) in [6]; -0.618 in test [7]. Moreover, the z-score in test [8] is -0.85 (inactive); in test [9] it was 0.433 (inactive); in [10], 0.326; in [11], -0.618; in test [12] it was -0.176; in test [13] it was -0.851. The z-score in [14] is 0.188; in test [15], -0.16; in test [16], -0.169; in test [17] it was -0.399 (inactive); in [18], -0.164; in test [19] it was -0.926. The z-score in test [20] is 1.59 (inactive). In [2], this molecule yielded a composite z-score of -0.147.

Take `CC(C)OC(=O)C=C1C[C@@H](c2ccc(C#N)cc2)O[C@@H](c2ccc(C#N)cc2)O1`: the z-score is 0.197 (inactive) in [1]; 8.57 (active) in [3]; 0.848 (inactive) in [4]; 0.78 (inactive) in test [5]; 0.439 (inactive) in test [6]; -0.342 in test [7]. The z-score in test [8] was -0.669 (inactive); in [9], -1.02 (inactive); in test [10] it was -0.607; in test [11] it was -0.301; in test [12] it was 0.538; in test [13], -0.0099. Besides, the z-score in [14] is -2.29; in [15], -0.69; in test [16], -1.06; in test [17], -0.195 (inactive); in test [18], -0.462; in test [19] it was -2.22. In addition, in test [20], the z-score was 0.199 (inactive). The molecule further registered a composite z-score in test [2] of 0.474.

As to `CC(CCN1CCc2nc(-c3ccccc3)c(-c3ccccc3)cc2C1)=NOC(C)CN1CCCCc2nc(C)c(C)cc21` (stereo not given), the z-score in test [1] was -0.934 (inactive); in test [3], 1.08 (inactive); in test [4] it was -0.198 (inactive); in test [5], 0.281 (inactive); in test [6], 0.343 (inactive); in [7] it was -0.0953. Further, the z-score in test [8] was -0.839 (inactive); in test [9] it was 0.405 (inactive); in test [10] it was 0.108; in [11], 0.646; in [12] it was 0.659; in test [13], 0.797. Besides, the z-score in test [14] is -1.82; in [15], -0.19; in test [16], 4.98; in test [17], -1.28 (inactive); in test [18], 0.303; in [19], 0.108. Besides, in [20], the z-score is 0.935 (inactive). This molecule also displayed a composite z-score in test [2] of -0.106.

For the molecule `COCC(=C=CC[C@@H](O)c1ccccc1OCCO)CCO`, the z-score in test [1] was 0.825 (inactive); in [3], 2.69 (inactive); in test [4] it was -0.0233 (inactive); in test [5] it was 0.454 (inactive); in test [6], 0.16 (inactive); in test [7], 0.613. Moreover, the z-score is 1.64 (inactive) in test [8]; 0.992 (inactive) in [9]; -0.132 in test [10]; 1.31 in test [11]; 0.177 in test [12]; 0.792 in test [13]. In addition, the z-score was 0.699 in [14]; 0.551 in test [15]; 0.429 in [16]; 0.432 (inactive) in [17]; -0.631 in test [18]; 0.918 in [19]. In addition, in test [20], the z-score was 0.675 (inactive). The same molecule displayed a composite z-score in test [2] of -0.0501.

For the molecule `C=C(/C(=C/C[C@@H](OC(=O)c1ccncc1)c1ccc(OCCO)cc1)c1cnc2ccccc2c1)C(C)C`, the z-score in test [1] is 1.13 (inactive); in test [3], 12.8 (active); in [4], 4.25 (inactive); in test [5] it was -1.77 (inactive); in test [6], -0.0139 (inactive); in test [7] it was 0.13. Further, the z-score in test [8] was -2.73 (inactive); in test [9], -0.648 (inactive); in [10], -3.24; in [11] it was 0.476; in test [12], 0.443; in test [13], -0.477. Moreover, the z-score in test [14] was -1.78; in test [15], 0.448; in test [16], 2.2; in [17] it was -0.883 (inactive); in test [18] it was -0.736; in [19], -0.48. In addition, in test [20], the z-score was -0.464 (inactive). The same molecule displayed a composite z-score in test [2] of -0.0199.

The values above are taken from PubChem BioAssay.
